What was measured:
Assay in all cases: area under confluence curve of osimertinib + compound combination regimen (DTP regrowth); compare to osimertinib-only DTP control AUC of the same experiment (AUC (confluence x time, arbitrary))
H1975 = settings: test compound dose 1000 nM
Method in brief: (§1)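 The area under the IncuCyte confluence–time curve, calculated in Prism and taken as the median of triplicates where available, is the value reported. It was measured in EGFR-mutant NSCLC lines that received the EGFR inhibitor either alone, followed by a test compound, or together with a fixed-dose test compound until the persister stage (10–21 days) and then drug-free medium. Medium was refreshed every 3–4 days until the inhibitor-only wells were confluent again.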

HCC2279 = settings: test compound dose 1000 nM
Method in brief: as §1

HCC2935 = settings: test compound dose 1000 nM
Method in brief: as §1

HCC4006 = settings: test compound dose 1000 nM
Method in brief: as §1

HCC827 = settings: test compound dose 1000 nM
Method in brief: as §1

II-18 = settings: test compound dose 1000 nM
Method in brief: as §1

PC9 = system: PC9
Method in brief: as §1

[1] = dosing schedule: sequential, osimertinib-only DTP control AUC in same experiment: 22968, DMSO control AUC in same experiment: 15857
[2] = dosing schedule: upfront, osimertinib-only DTP control AUC in same experiment: 27164, DMSO control AUC in same experiment: 15857
[3] = dosing schedule: sequential, osimertinib-only DTP control AUC in same experiment: 26096, DMSO control AUC in same experiment: 14404
[4] = dosing schedule: upfront, osimertinib-only DTP control AUC in same experiment: 33120, DMSO control AUC in same experiment: 14404
[5] = dosing schedule: sequential, osimertinib-only DTP control AUC in same experiment: 22314, DMSO control AUC in same experiment: 19215
[6] = dosing schedule: upfront, osimertinib-only DTP control AUC in same experiment: 29846, DMSO control AUC in same experiment: 19215
[7] = dosing schedule: sequential, osimertinib-only DTP control AUC in same experiment: 12791, DMSO control AUC in same experiment: 18415
[8] = dosing schedule: upfront, osimertinib-only DTP control AUC in same experiment: 17269, DMSO control AUC in same experiment: 18415
[9] = dosing schedule: sequential, osimertinib-only DTP control AUC in same experiment: 15330, DMSO control AUC in same experiment: 21320
[10] = dosing schedule: upfront, osimertinib-only DTP control AUC in same experiment: 20798, DMSO control AUC in same experiment: 21320
[11] = dosing schedule: sequential, osimertinib-only DTP control AUC in same experiment: 8624, DMSO control AUC in same experiment: 11834
[12] = dosing schedule: upfront, osimertinib-only DTP control AUC in same experiment: 10856, DMSO control AUC in same experiment: 11834
[13] = test compound dose 1000 nM, dosing schedule: sequential, osimertinib-only DTP control AUC in same experiment: 15001, DMSO control AUC in same experiment: 22064
[14] = test compound dose 1000 nM, dosing schedule: upfront, osimertinib-only DTP control AUC in same experiment: 24924, DMSO control AUC in same experiment: 22064
[15] = test compound dose 1000 nM, dosing schedule: sequential, osimertinib-only DTP control AUC in same experiment: 15044, DMSO control AUC in same experiment: 30604
[16] = test compound dose 1000 nM, dosing schedule: upfront, osimertinib-only DTP control AUC in same experiment: 20672, DMSO control AUC in same experiment: 30604

## COc1cc(CCc2cc(NC(=O)c3ccc(N4CC(C)NC(C)C4)cc3)n[nH]2)cc(OC)c1 (configuration not stated) + C=CC(=O)Nc1cc(Nc2nccc(-c3cn(C)c4ccccc34)n2)c(OC)cc1N(C)CCN(C)C [osimertinib]
H1975; dosing schedule: sequential, osimertinib-only DTP control AUC in same experiment: 12533, DMSO control AUC in same experiment: 14522
  area under confluence curve: 3690
H1975; dosing schedule: upfront, osimertinib-only DTP control AUC in same experiment: 18969, DMSO control AUC in same experiment: 14522
  area under confluence curve: 17800
HCC2279; dosing schedule: sequential, osimertinib-only DTP control AUC in same experiment: 20224, DMSO control AUC in same experiment: 29252
  area under confluence curve: 10100
HCC2279; dosing schedule: upfront, osimertinib-only DTP control AUC in same experiment: 43517, DMSO control AUC in same experiment: 29252
  area under confluence curve: 18500
HCC2935; dosing schedule: sequential, osimertinib-only DTP control AUC in same experiment: 9121, DMSO control AUC in same experiment: 11459
  area under confluence curve: 9140
HCC2935; dosing schedule: upfront, osimertinib-only DTP control AUC in same experiment: 12748, DMSO control AUC in same experiment: 11459
  area under confluence curve: 11800
HCC4006; dosing schedule: sequential, osimertinib-only DTP control AUC in same experiment: 22375, DMSO control AUC in same experiment: 16794
  area under confluence curve: 14900
HCC4006; dosing schedule: upfront, osimertinib-only DTP control AUC in same experiment: 24440, DMSO control AUC in same experiment: 16794
  area under confluence curve: 8920
HCC827; dosing schedule: sequential, osimertinib-only DTP control AUC in same experiment: 5666, DMSO control AUC in same experiment: 43928
  area under confluence curve: 3350
HCC827; dosing schedule: upfront, osimertinib-only DTP control AUC in same experiment: 19044, DMSO control AUC in same experiment: 43928
  area under confluence curve: 7760
II-18; dosing schedule: sequential, osimertinib-only DTP control AUC in same experiment: 7374, DMSO control AUC in same experiment: 23373
  area under confluence curve: 2610
II-18; dosing schedule: upfront, osimertinib-only DTP control AUC in same experiment: 15065, DMSO control AUC in same experiment: 23373
  area under confluence curve: 11500
PC9; test compound dose 1000 nM, dosing schedule: sequential, osimertinib-only DTP control AUC in same experiment: 9508, DMSO control AUC in same experiment: 26668
  area under confluence curve: 4800
PC9; test compound dose 1000 nM, dosing schedule: sequential, osimertinib-only DTP control AUC in same experiment: 10968, DMSO control AUC in same experiment: 21594
  area under confluence curve: 7160
PC9; test compound dose 1000 nM, dosing schedule: upfront, osimertinib-only DTP control AUC in same experiment: 11298, DMSO control AUC in same experiment: 26668
  area under confluence curve: 2090
PC9; test compound dose 1000 nM, dosing schedule: upfront, osimertinib-only DTP control AUC in same experiment: 17834, DMSO control AUC in same experiment: 21594
  area under confluence curve: 6660

## C[C@@H](Oc1cc(-c2cnn(C3CCNCC3)c2)cnc1N)c1c(Cl)ccc(F)c1Cl [Crizotinib] + C=CC(=O)Nc1cc(Nc2nccc(-c3cn(C)c4ccccc34)n2)c(OC)cc1N(C)CCN(C)C [osimertinib]
H1975; [1]
  area under confluence curve: 9770
H1975; [2]
  area under confluence curve: 9330
HCC2279; [3]
  area under confluence curve: 23100
HCC2279; [4]
  area under confluence curve: 32900
HCC2935; [5]
  area under confluence curve: 21400
HCC2935; [6]
  area under confluence curve: 33400
HCC4006; [7]
  area under confluence curve: 12500
HCC4006; [8]
  area under confluence curve: 13000
HCC827; [9]
  area under confluence curve: 10400
HCC827; [10]
  area under confluence curve: 15000
II-18; [11]
  area under confluence curve: 1450
II-18; [12]
  area under confluence curve: 10800
PC9; [13]
  area under confluence curve: 8360
PC9; [14]
  area under confluence curve: 7510

## Cc1cc2ncnn2cc1Nc1ncc2c(n1)n(C1CCOCC1)c(=O)n2C + C=CC(=O)Nc1cc(Nc2nccc(-c3cn(C)c4ccccc34)n2)c(OC)cc1N(C)CCN(C)C [osimertinib]
PC9; [15]
  area under confluence curve: 10500
PC9; [16]
  area under confluence curve: 12700

## CN(C)C(=O)c1cc2cnc(Nc3ccc(N4CCNCC4)cn3)nc2n1C1CCCC1 [Ribociclib] + C=CC(=O)Nc1cc(Nc2nccc(-c3cn(C)c4ccccc34)n2)c(OC)cc1N(C)CCN(C)C [osimertinib]
PC9; test compound dose 300 nM, dosing schedule: sequential, osimertinib-only DTP control AUC in same experiment: 23366, DMSO control AUC in same experiment: 88996
  area under confluence curve: 13600
PC9; test compound dose 300 nM, dosing schedule: upfront, osimertinib-only DTP control AUC in same experiment: 29852, DMSO control AUC in same experiment: 88996
  area under confluence curve: 20500

## O=C(c1cc(Cc2n[nH]c(=O)c3ccccc23)ccc1F)N1CCN(C(=O)C2CC2)CC1 [Olaparib] + C=CC(=O)Nc1cc(Nc2nccc(-c3cn(C)c4ccccc34)n2)c(OC)cc1N(C)CCN(C)C [osimertinib]
H1975; [1]
  area under confluence curve: 19500
H1975; [2]
  area under confluence curve: 21000
HCC2279; [3]
  area under confluence curve: 23100
HCC2279; [4]
  area under confluence curve: 29800
HCC2935; [5]
  area under confluence curve: 20700
HCC2935; [6]
  area under confluence curve: 26000
HCC4006; [7]
  area under confluence curve: 11700
HCC4006; [8]
  area under confluence curve: 18000
HCC827; [9]
  area under confluence curve: 12400
HCC827; [10]
  area under confluence curve: 23700
II-18; [11]
  area under confluence curve: 9480
II-18; [12]
  area under confluence curve: 9420
PC9; [13]
  area under confluence curve: 7460
PC9; [15]
  area under confluence curve: 12600
PC9; [16]
  area under confluence curve: 16600
PC9; [14]
  area under confluence curve: 18600

## CCn1cc(-c2cccc(C(F)(F)F)c2)c2sc(C(=N)NC3CCS(=O)(=O)CC3)cc2c1=O + C=CC(=O)Nc1cc(Nc2nccc(-c3cn(C)c4ccccc34)n2)c(OC)cc1N(C)CCN(C)C [osimertinib]
PC9; test compound dose 1000 nM, dosing schedule: sequential, osimertinib-only DTP control AUC in same experiment: 4730, DMSO control AUC in same experiment: 72888
  area under confluence curve: 4010
PC9; test compound dose 1000 nM, dosing schedule: upfront, osimertinib-only DTP control AUC in same experiment: 8775, DMSO control AUC in same experiment: 72888
  area under confluence curve: 6420

— the supplement of paper PMC9794691
